Out of some 5,500 compounds screened, about 2,000 (36%) were called active. Not shown: some 18% with an inconclusive outcome. No stated cut-off is given here; in the data, active means normalized growth mostly below about 0.91 (no sharp cut-off); inconclusive means no clear call, values can overlap the other calls; inactive means mostly above about 0.92. This is one part of the list.
Experiment: chemical genetic growth profiling, strain panel (AID 1159580);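 further: tested at 20 µM; growth read once vehicle control cultures reached saturation at 30 °C; 1 = growth at the plate median or of vehicle wells; lower values mean less growth of the strain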
Conditions: S. cerevisiae deletion strains, growth OD
[1] = locus YAL040C, strain CLN3, hits give low values
[2] = locus YCL061C, strain MRC1 (second series), hits give low values
[3] = locus YDR363W, strain ESC2, hits give low values
[4] = locus YER002W, strain NOP16, hits give low values
[5] = locus YNL175C, strain NOP13, hits give low values
[6] = locus YNL197C, strain WHI3, hits give low values
[7] = locus YNL224C, strain SQS1, hits give low values
[8] = locus YNL322C, strain KRE1, hits give low values
[9] = locus YOR083W, strain WHI5 (second series), hits give low values
[10] = locus YPL055C, strain LGE1, hits give low values
[11] = locus YPL241C, strain CIN2, hits give low values

Measured: normalized growth

O[Si](CCCN1CCCCC1)(c1ccc(F)cc1)C1CCCCC1 (configuration not stated)
inactive: [1] 0.964 | [2] 0.986 | [3] 0.988 | [4] 1.04 | locus YGR229C, strain SMI1, hits give low values 0.972 | locus YJR075W, strain HOC1, hits give low values 1.02 | locus YMR263W, strain SAP30, hits give low values 1 | [5] 0.995 | [6] 1.01 | [7] 1.01 | [8] 0.982 | [9] 1.08 | [10] 0.981 | [11] 0.994

CC1=CC(=O)C(CCOCCC2=CC(=O)C(C)=CC2=O)=CC1=O
active: locus YHR082C, strain KSP1, hits give low values 0.444 | locus YLR113W, strain HOG1, hits give low values 0.685 | locus YPL256C, strain CLN2, hits give low values 0.234
inactive: locus YAR019C, strain CDC15, hits give low values 0.981 | locus YBL105C, strain PKC1, hits give low values 0.99 | locus YBR135W, strain CKS1, hits give low values 0.985 | locus YBR136W, strain MEC1, hits give low values 0.982 | locus YBR160W, strain CDC28, hits give low values 0.983 | locus YDL017W, strain CDC7, hits give low values 0.992 | locus YDL028C, strain MPS1, hits give low values 0.981 | locus YDL101C, strain DUN1, hits give low values 0.973 | locus YDL108W, strain KIN28, hits give low values 0.983 | locus YDL132W, strain cdc53, hits give low values 0.988 | locus YDL214C, strain PRR2, hits give low values 0.701 | locus YDR052C, strain DBF4, hits give low values 0.991 | locus YDR054C, strain cdc34, hits give low values 0.986 | locus YDR226W, strain ADK1, hits give low values 0.979 | locus YDR477W, strain SNF1, hits give low values 0.706 | locus YER123W, strain YCK3, hits give low values 0.806 | locus YER133W, strain GLC7, hits give low values 0.765 | locus YFL009W, strain cdc4, hits give low values 0.993 | locus YFL029C, strain CAK1, hits give low values 0.987 | locus YFR003C, strain YPI1, hits give low values 0.989 | locus YFR019W, strain FAB1, hits give low values 0.864 | locus YFR028C, strain CDC14, hits give low values 0.985 | locus YGR040W, strain KSS1, hits give low values 0.739 | locus YGR052W, strain FMP48, hits give low values 0.7 | locus YGR092W, strain DBF2, hits give low values 0.917 | locus YHR079C, strain IRE1, hits give low values 1.07 | locus YHR205W, strain SCH9, hits give low values 0.958 | locus YIL147C, strain SLN1, hits give low values 0.984 | locus YJL095W, strain BCK1, hits give low values 0.863 | locus YJL128C, strain PBS2, hits give low values 0.934 | locus YJR016C, strain ILV3, hits give low values 0.987 | locus YJR066W, strain TOR1 (second series), hits give low values 0.804 | locus YJR066W, strain TOR1, hits give low values 0.502 | locus YKL048C, strain ELM1, hits give low values 0.981 | locus YKL067W, strain YNK1, hits give low values 0.857 | locus YKL101W, strain HSL1, hits give low values 0.945 | locus YKL193C, strain SDS22, hits give low values 0.995 | locus YKL203C, strain TOR2, hits give low values 0.976 | locus YLR133W, strain CKI1, hits give low values 0.953 | locus YLR403W, strain SFP1, hits give low values 0.938 | locus YML070W, strain DAK1, hits give low values 0.866 | locus YMR001C, strain CDC5, hits give low values 0.984 | locus YMR205C, strain PFK2 (second series), hits give low values 0.97 | locus YMR277W, strain FCP1, hits give low values 0.987 | locus YNL006W, strain LST8, hits give low values 0.996 | locus YNL020C, strain ARK1, hits give low values 0.959 | locus YNL161W, strain CBK1, hits give low values 0.986 | locus YNL183C, strain NPR1, hits give low values 0.793 | locus YNL207W, strain RIO2, hits give low values 0.992 | locus YNL222W, strain SSU72, hits give low values 0.99 | locus YNL307C, strain MCK1 (second series), hits give low values 0.969 | locus YOL078W, strain AVO1, hits give low values 0.989 | locus YOL136C, strain PFK27, hits give low values 0.818 | locus YOR061W, strain CKA2, hits give low values 0.946 | locus YOR119C, strain RIO1, hits give low values 0.972 | locus YOR231W, strain MKK1, hits give low values 1.05 | locus YOR329C, strain SCD5, hits give low values 0.999 | locus YPL031C, strain PHO85, hits give low values 0.778 | locus YPL153C, strain RAD53, hits give low values 0.909 | locus YPL204W, strain HRR25, hits give low values 0.899 | locus YPL209C, strain IPL1, hits give low values 0.991 | locus YPR025C, strain CCL1, hits give low values 0.991 | locus YPR106W, strain ISR1, hits give low values 0.986 | locus YPR111W, strain DBF20, hits give low values 0.98 | strain NNK1, hits give low values 0.993 | strain TSCII, hits give low values 0.991

CCOC(=O)C1=C(C)NC(=S)NC1c1cccc(O)c1 (configuration not stated)
inactive: locus YAL013W, strain DEP1, hits give low values 0.995 | [1] 0.985 | [2] 1 | [3] 1 | [4] 0.989 | locus YGR078C, strain PAC10, hits give low values 1 | locus YNL153C, strain GIM3, hits give low values 0.976 | [5] 0.995 | [6] 0.99 | [7] 0.996 | [8] 0.997 | [9] 0.968 | [10] 0.991 | [11] 1
